According to PubChem BioAssay:
“And” between values parts separate entries of the source, which are not always exact repeats. Equal values may be shown once. Inconclusive results are not listed. For some of these results: Results with a measured potency or affinity are listed apart. The source made the active and inactive calls. Unless noted, no rule for the calls is given here.

Experiments:
[1] = target: 6-phosphogluconate dehydrogenase, decarboxylating (Homo sapiens) (UniProt P52209); experiment: 6PGD enzyme inhibitors, primary screen, biochemical, human, recombinant enzyme, NADPH absorbance (AID 1159550;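 active = at least 20% inhibition of 6-phosphogluconate dehydrogenase activity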); settings: recombinant 6PGD, NADPH absorbance 341 nm; at 10 µM; stronger effect = higher value
[2] = tested on: Aerobactin synthetase IucA (Klebsiella pneumoniae hvKP1); experiment: Biochemical IucA enzyme inhibition primary screen of the Spectrum library (AID 1346200); settings: malachite green pyrophosphate, A620, at 8 µM, stronger effect = lower value;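 also: 100% = wells without compound and 0% = wells lacking enzyme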
[3] = sensitizers of A549 cells to miR-34 induction, primary screen, imaging, A549 dox-inducible miR-34, nuclei and caspase counts (AID 1347080;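 active = compounds whose cell count with miR-34 switched on is under 0.7 times the count with it off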); settings: A549 miR-34 inducible, Hoechst nuclei count, 48 h
[4] = survival rescue of mitochondrial mutant cells in low glucose, primary screen, MELAS cybrids, Rieske KO mouse fibroblasts, CellTiter-Glo (AID 1508586;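 active = mean z-score across replicates of 1.96 or higher in either the MELAS or the Rieske mutant cell line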;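 also: z relative to plate mean and SD of compound and empty wells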)
[5] = target: Mitogen-activated protein kinase 7 (Homo sapiens) (UniProt Q13164); experiment: ERK5 transactivation activators in reporter cells, primary screen, cell-based, HTS (AID 1508626;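 active = luciferase signal above three times the same-plate solvent-only control wells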;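 also: luciferase driven by Gal4-ERK5 fusion binding five Gal4 sites before minimal TATA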); settings: HeLa Gal4-ERK5 transactivation, 18 h, at 5 µM, stronger effect = higher value
[6] = viability rescue of complex I mutant cybrids, primary screen, cell-based, galactose medium, ATP luminescence (AID 1645843;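 active = z-score of at least 1.8 in each of two replicates, scored against plate mean and spread of sample wells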;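 also: positive z means more ATP and so rescue of galactose-driven cybrid death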); settings: complex I mutant cybrid cells, 72 h, stronger effect = higher value
[7] = hESC survival regulators, cell-based (AID 493140); settings: human embryonic stem cell survival screen; stronger effect = higher value;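 also: cells exposed to compounds for four days before counting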
[8] = liver-stage malaria parasite growth inhibition, primary screen, cell-based, HepG2, luciferase luminescence, HepG2 viability (AID 624349; in the data active = parasite load remaining mostly below about 12%, no sharp cut-off; inactive = mostly above about 10%;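 also: 100% = mean of DMSO negative control wells on the same plate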); settings: P. berghei liver stage in HepG2, luciferase luminescence, concentration not given here; parasite load remaining: stronger effect = lower value; viability: measured here: HepG2 viability without parasites
[9] = target: NAD(+) hydrolase SARM1 (Homo sapiens) (UniProt Q6SZW1); experiment: SARM1 TIR NADase inhibitors, cell lysate, NAD-Glo luminescence (AID 1508614;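 active = compound whose remaining NAD level is above about 45 nM, limit read from the data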;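 also: higher remaining NAD means stronger inhibition of SARM1 NADase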); settings: SAM-TIR HEK293T lysate NADase, at 1 µM, stronger effect = higher value
[10] = target: ATP-dependent translocase ABCB1 (Homo sapiens) (UniProt P08183); experiment: MDR1 (ABCB1) efflux transporter inhibition, cell-based (AID 377; in the data active = fluorescence slope change above about 50%); settings: MDR1-expressing cells, fluorescent substrate accumulation slope; stronger effect = higher value; concentration not given here
[11] = polyglutamine-triggered caspase-3 activation inhibitors, cell-based (AID 1583); settings: polyglutamine-induced caspase-3 activation, cell assay; stronger effect = higher value;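 tested at 10 µM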
[12] = suppressors of polyQ aggregation in yeast, 75Q-TubU reporter (AID 1593); settings: Yeast 75Q polyglutamine aggregation reporter
[13] = rescue of polyQ-huntingtin neuronal dysfunction in worms, whole organism, C. elegans mechanosensory neurons, N-terminal huntingtin (AID 1599); settings: touch response, stronger effect = higher value
[14] = inhibitors of mitochondrial cytochrome c release, biochemical, purified mitochondria (AID 1603); settings: stronger effect = lower value;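 also: mouse liver mitochondria challenged with calcium chloride; signal normalized to the plate average as 100%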
[15] = inhibitors of polyQ protein aggregation (AID 1604); settings: polyglutamine-induced protein aggregation inhibition assay; stronger effect = higher value; tested at 2.5 µM
[16] = enhancers of glutamate uptake in motor neurons, MN-1 cell line (AID 1612); settings: MN-1 motor neuron cells, stronger effect = higher value;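 also: tested at 1 µM final; 0% = mean of DMSO vehicle wells on each plate; positive means more glutamate uptake than control and negative means less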
[17] = suppressors of polyglutamine aggregation in yeast, 75Q-TubH (AID 1616); settings: S. cerevisiae 75Q-TubH polyglutamine aggregation suppression; stronger effect = higher value
[18] = growth inhibition of DIPG glioma cells, dose response, cell-based, SU-DIPG-XVII, MIPE5.0, CellTiter-Glo, qHTS (AID 1347060; cut-off not given, nearly all actives have AC50 up to about 26 µM); settings: SU-DIPG-XVII viability, CellTiter-Glo ATP luminescence
[19] = growth inhibition of DIPG glioma cells, dose response, cell-based, SU-DIPG-XIII, MIPE4.0, CellTiter-Glo, qHTS (AID 1347061; cut-off not given, nearly all actives have AC50 up to about 37 µM;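 also: cells exposed to compound for 48 hours before readout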); settings: SU-DIPG-XIII viability, CellTiter-Glo ATP luminescence
[20] = growth inhibition of DIPG glioma cells, dose response, cell-based, JHH-DIPG-1, MIPE4.0, CellTiter-Glo, qHTS (AID 1347062; cut-off not given, nearly all actives have AC50 up to about 27 µM); settings: JHH-DIPG-1 viability, CellTiter-Glo ATP luminescence
[21] = growth inhibition of DIPG glioma cells, dose response, cell-based, SU-DIPG-IV, MIPE4.0, CellTiter-Glo, qHTS (AID 1347063; cut-off not given, nearly all actives have AC50 up to about 30 µM;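 also: compound exposure lasted 48 hours before the viability readout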); settings: SU-DIPG-IV viability, CellTiter-Glo ATP luminescence
[22] = growth inhibition of DIPG glioma cells, dose response, cell-based, SU-DIPG-XIII, MIPE5.0, CellTiter-Glo, qHTS (AID 1347064; cut-off not given, nearly all actives have AC50 up to about 23 µM); settings: SU-DIPG-XIII viability, CellTiter-Glo ATP luminescence
[23] = viability loss in pontine glioma line – cell-based, SU-DIPG-XXV, MIPE5.0, CellTiter-Glo, qHTS, dose response (AID 1347065; cut-off not given, nearly all actives have AC50 up to about 26 µM;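 also: cells exposed to compound for 48 hours before ATP readout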); settings: CellTiter-Glo ATP luminescence
[24] = SU-DIPG-VI glioma cell viability, MIPE4.0 library, CellTiter-Glo luminescence, qHTS (AID 1347066; cut-off not given, nearly all actives have AC50 up to about 30 µM;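 also: cells exposed to compound for 48 hours before readout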); settings: CellTiter-Glo ATP luminescence
[25] = JHH-DIPG-1 glioma cell viability, MIPE5.0 library, CellTiter-Glo luminescence, qHTS (AID 1347067; cut-off not given, nearly all actives have AC50 up to about 26 µM;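 also: cells exposed to compound for 48 hours before readout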); settings: JHH-DIPG-1 glioma viability, CellTiter-Glo ATP luminescence
[26] = SU-DIPG-XXV glioma cell viability, MIPE5.0 library, qHTS (AID 1347068; cut-off not given, nearly all actives have IC50 up to about 30 µM)
[27] = mitochondrial permeability transition inhibitors (AID 1580); settings: isolated mitochondria, permeability transition inhibition
[28] = inhibitors of polyQ aggregate elongation, biochemical, solid-phase synthetic aggregates, QA3 (AID 1585); settings: biotin-polyQ incorporation; EC50: measured here: elongation inhibition potency; inhibition: at 100 µM, stronger effect = higher value
[29] = polyglutamine aggregation reduction, turbidity readout, qthio, single concentration 25 µM screen (AID 1588); settings: at 25 µM, stronger effect = lower value
[30] = circadian clock period modulators, cell-based, LOPAC library, luminescence reporter (AID 2774); settings: circadian reporter cells, at 7 µM, actives lie on both sides;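 also: values are relative to mean of DMSO wells on each plate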
[31] = tested on: Hepatitis C virus NS3 helicase; experiment: HCV NS3 helicase inhibitors, primary screen, biochemical, fluorescence polarization, LOPAC1280 library (AID 687035; in the data active = inhibition above about 37%); settings: Purified HCV NS3 helicase, Cy5-dT15 ssDNA binding fluorescence polarization; stronger effect = higher value; concentration not given here
[32] = Cy5 fluorescence quenching or enhancement artefacts, artefact control for HCV NS3 helicase inhibitor project, biochemical, LOPAC1280 (AID 687037); settings: Cy5-DNA-NS3h complex fluorescence interference counterscreen
[33] = tested on: Aerobactin synthetase IucA (Klebsiella pneumoniae, hypervirulent); experiment: IucA enzyme inhibition, biochemical, LOPAC library, absorbance readout (AID 1346212); settings: IucA enzyme assay, absorbance (OD) readout; stronger effect = lower value; concentration not given here;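 also: 100% = no compound wells and 0% = no enzyme wells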
[34] = measured here: relative caspase fold change +Dox/-Dox
[35] = measured here: total cells with miR-34 induction, stronger effect = lower value
[36] = measured here: total cells without miR-34 induction
[37] = MELAS cybrid survival, CellTiter-Glo 48 h, stronger effect = higher value
[38] = Rieske KO mouse fibroblast survival, CellTiter-Glo 72 h

Chain of 6-phosphogluconate dehydrogenase, decarboxylating (Homo sapiens) (P52209 whole entry, looked up): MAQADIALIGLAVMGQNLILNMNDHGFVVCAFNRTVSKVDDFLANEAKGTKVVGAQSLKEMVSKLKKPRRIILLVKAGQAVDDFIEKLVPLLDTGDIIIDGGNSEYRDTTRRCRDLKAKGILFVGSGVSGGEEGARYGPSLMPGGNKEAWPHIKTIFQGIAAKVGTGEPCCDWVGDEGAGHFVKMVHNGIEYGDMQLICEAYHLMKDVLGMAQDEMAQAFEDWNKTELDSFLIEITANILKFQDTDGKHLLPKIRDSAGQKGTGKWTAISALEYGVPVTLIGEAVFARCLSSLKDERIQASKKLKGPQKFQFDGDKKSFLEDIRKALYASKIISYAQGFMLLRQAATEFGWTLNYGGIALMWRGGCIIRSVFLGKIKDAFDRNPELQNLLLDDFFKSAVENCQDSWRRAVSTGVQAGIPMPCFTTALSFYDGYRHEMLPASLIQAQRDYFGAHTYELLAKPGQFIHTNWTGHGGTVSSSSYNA
Chain of NAD(+) hydrolase SARM1 (Homo sapiens) (Q6SZW1 whole entry, looked up): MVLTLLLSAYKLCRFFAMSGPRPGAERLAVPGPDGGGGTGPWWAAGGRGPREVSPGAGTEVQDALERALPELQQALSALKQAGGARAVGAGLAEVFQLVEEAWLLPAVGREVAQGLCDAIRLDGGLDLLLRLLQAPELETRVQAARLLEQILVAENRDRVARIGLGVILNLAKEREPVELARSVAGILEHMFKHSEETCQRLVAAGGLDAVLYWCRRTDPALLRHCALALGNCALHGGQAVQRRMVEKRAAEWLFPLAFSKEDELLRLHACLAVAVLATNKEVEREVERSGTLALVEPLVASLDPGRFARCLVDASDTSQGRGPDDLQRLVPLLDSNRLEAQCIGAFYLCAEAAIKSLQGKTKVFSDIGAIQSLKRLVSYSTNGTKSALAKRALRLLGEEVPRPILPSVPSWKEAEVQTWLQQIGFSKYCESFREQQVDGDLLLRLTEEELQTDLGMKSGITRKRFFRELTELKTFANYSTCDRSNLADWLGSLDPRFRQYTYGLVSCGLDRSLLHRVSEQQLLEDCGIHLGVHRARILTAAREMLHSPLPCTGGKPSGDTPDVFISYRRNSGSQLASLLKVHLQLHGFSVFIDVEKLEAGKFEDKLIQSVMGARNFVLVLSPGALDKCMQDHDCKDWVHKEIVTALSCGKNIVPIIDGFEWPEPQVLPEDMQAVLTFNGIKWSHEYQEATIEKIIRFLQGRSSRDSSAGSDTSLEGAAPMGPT
Chain of Mitogen-activated protein kinase 7 (Homo sapiens) (Q13164 whole entry, looked up, the tested form may be a part): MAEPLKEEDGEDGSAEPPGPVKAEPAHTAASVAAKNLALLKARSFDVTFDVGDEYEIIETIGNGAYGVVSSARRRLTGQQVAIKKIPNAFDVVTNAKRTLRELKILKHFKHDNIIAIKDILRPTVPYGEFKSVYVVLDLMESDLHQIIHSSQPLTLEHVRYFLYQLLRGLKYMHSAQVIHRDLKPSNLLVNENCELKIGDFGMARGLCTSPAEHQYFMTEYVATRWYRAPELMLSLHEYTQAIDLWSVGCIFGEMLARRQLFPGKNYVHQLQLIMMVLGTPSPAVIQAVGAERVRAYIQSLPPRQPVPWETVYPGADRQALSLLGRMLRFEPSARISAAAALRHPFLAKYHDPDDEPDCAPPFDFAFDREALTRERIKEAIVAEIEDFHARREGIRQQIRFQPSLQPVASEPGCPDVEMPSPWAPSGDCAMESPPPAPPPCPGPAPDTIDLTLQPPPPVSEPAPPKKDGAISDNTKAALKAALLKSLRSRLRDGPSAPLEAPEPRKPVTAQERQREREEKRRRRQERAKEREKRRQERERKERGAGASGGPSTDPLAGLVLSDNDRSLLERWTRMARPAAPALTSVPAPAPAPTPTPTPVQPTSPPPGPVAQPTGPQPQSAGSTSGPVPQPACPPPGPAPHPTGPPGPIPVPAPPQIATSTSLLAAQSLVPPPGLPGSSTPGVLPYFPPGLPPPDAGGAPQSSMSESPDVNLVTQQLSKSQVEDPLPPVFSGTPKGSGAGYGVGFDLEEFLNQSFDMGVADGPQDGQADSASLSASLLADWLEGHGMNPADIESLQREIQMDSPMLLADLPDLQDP
Chain of ATP-dependent translocase ABCB1 (Homo sapiens) (P08183 whole entry, looked up): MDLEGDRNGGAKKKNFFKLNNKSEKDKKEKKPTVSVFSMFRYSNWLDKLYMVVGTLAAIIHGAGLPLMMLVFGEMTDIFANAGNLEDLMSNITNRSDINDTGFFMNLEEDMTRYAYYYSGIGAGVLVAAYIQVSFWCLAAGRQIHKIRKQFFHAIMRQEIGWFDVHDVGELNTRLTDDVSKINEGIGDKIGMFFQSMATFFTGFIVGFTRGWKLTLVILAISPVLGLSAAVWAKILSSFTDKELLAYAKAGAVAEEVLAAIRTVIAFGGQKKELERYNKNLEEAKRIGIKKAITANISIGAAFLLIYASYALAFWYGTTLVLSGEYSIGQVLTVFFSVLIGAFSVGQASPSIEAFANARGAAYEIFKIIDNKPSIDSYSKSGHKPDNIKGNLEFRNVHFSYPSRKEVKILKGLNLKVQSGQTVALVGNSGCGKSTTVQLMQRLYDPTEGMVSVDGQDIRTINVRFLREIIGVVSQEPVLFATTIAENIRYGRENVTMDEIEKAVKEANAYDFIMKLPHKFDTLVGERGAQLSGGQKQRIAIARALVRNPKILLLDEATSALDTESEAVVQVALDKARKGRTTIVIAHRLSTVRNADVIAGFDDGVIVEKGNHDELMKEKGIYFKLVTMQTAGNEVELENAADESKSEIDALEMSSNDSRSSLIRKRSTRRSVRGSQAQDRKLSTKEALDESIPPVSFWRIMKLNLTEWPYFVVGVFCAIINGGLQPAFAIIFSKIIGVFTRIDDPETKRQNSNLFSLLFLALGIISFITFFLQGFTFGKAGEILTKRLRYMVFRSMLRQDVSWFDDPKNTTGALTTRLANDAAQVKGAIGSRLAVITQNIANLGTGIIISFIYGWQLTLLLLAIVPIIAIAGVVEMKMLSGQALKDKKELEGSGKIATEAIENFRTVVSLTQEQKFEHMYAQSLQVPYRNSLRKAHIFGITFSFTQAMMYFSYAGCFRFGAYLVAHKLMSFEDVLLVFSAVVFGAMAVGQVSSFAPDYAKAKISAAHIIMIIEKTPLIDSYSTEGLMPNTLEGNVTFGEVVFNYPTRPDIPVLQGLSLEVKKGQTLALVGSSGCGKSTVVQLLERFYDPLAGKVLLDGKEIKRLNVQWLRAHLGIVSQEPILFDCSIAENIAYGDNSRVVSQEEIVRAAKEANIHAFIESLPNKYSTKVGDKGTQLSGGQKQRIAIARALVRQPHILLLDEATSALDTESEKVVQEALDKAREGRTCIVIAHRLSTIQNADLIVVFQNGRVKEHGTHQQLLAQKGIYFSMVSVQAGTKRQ

Structure (SMILES): CCNc1nc(Cl)nc(NC(C)C)n1
- inhibition [1]: 7.64% (inactive)
- activity remaining [2]: 97.8% (inactive)
- fold change ([3]; stronger effect = lower value): 0.888 (inactive)
- fold change [3, 34]: 0.465
- cell count [3, 35]: 8110
- cell count [3, 36]: 9140
- z-score [4, 37]: 3.44 (active)
- z-score [4, 38]: -0.553
- luciferase signal [5]: 36 AU (inactive)
- z-score [6]: 0.59 (inactive)

Structure (SMILES): COc1cc([C@@H]2c3cc4c(cc3[C@H](OC(C)=O)[C@H]3COC(=O)[C@@H]23)OCO4)cc(OC)c1OC
- inhibition [1]: -3.31% (inactive)
- activity remaining [2]: 96.2% (inactive)
- luciferase signal [5]: 64 AU (inactive)

Structure (SMILES): CCC(=O)O[C@H]1CC[C@H]2[C@@H]3CCC4=CC(=O)CC[C@]4(C)[C@H]3CC[C@]12C
- survival [7]: 13.8 (inactive)
- parasite load remaining [8]: 71.3% (inactive) and 54% (inactive)
- viability [8]: 94.2% and 78.8%
- inhibition [1]: 16.6% (inactive)
- fold change ([3]; stronger effect = lower value): 0.875 (inactive)
- fold change [3, 34]: 1.34
- cell count [3, 35]: 8190
- cell count [3, 36]: 9360
- z-score [4, 37]: -0.581 (inactive)
- z-score [4, 38]: -0.301
- remaining NAD [9]: 10 nM (inactive)
- luciferase signal [5]: 32 AU (inactive)

Structure (SMILES): NNCc1ccccc1
- parasite load remaining [8]: 106% (inactive)
- viability [8]: 91.4%
- inhibition [1]: 9.93% (inactive)
- activity remaining [2]: 105% (inactive)

Structure (SMILES): C[CH2][Hg][S]c1ccccc1C(=O)O
- fluorescence slope change [10]: -19.9% (inactive)
- inhibition [11]: 67.3%
- score [12]: -0.03
- rescue above control [13]: 0
- cytochrome c release ratio [14]: 0.71
- inhibition of aggregation [15]: 18.2%
- glutamate uptake change [16]: 8.21%
- aggregation suppression score [17]: -0.00186
- parasite load remaining [8]: 82.3% (inactive) and 0.045% (inactive)
- viability [8]: 62% and 0.315%
- inhibition [1]: 17.7% (inactive)
- activity remaining [2]: -3.51% (active)
- fold change ([3]; stronger effect = lower value): 1.62 (inactive)
- fold change [3, 34]: 0.728
- cell count [3, 35]: 630
- cell count [3, 36]: 389
- remaining NAD [9]: 10 nM (inactive)
- luciferase signal [5]: 44 AU (inactive)

Structure (SMILES): CC(C)C[C@H](CN)CC(=O)O
- inhibition [1]: 9.49% (inactive)
- outcome [18]: inactive
- outcome [19]: inactive
- outcome [20]: inactive
- outcome [21]: inactive
- outcome [22]: inactive
- outcome [23]: inactive
- outcome [24]: inactive
- outcome [25]: inactive
- outcome [26]: inactive
- z-score [4, 37]: -0.0671 (inactive)
- z-score [4, 38]: 0.159
- remaining NAD [9]: 10 nM (inactive)

Structure (SMILES): O=C(O)c1ccccc1-c1c2cc(Br)c(=O)cc-2oc2[c]([Hg])c(O)c(Br)cc12
- EC50 [27]: 10 µM (active)
- inhibition [11]: 39.1%
- EC50 [28]: 38 µM
- inhibition [28]: 61.6% (active)
- aggregation (% of control) [29]: 41.9% (active)
- score [12]: 0.07
- rescue above control [13]: 0
- cytochrome c release ratio [14]: 1.39
- inhibition of aggregation [15]: 57.7%
- glutamate uptake change [16]: -7.36%
- aggregation suppression score [17]: 0.0281
- survival [7]: 18.6 (inactive)
- parasite load remaining [8]: 62.4% (inactive) and 40.3% (inactive)
- viability [8]: 57.8% and 97.8%
- inhibition [1]: 2.12% (inactive)
- activity remaining [2]: -1.02% (active)
- fold change ([3]; stronger effect = lower value): 0.908 (inactive)
- fold change [3, 34]: 2.08
- cell count [3, 35]: 11900
- cell count [3, 36]: 13100
- remaining NAD [9]: 56 nM (active)
- luciferase signal [5]: 52 AU (inactive)

Structure (SMILES): CCCCCC[C@H]1C(=O)O[C@H](C)[C@H](NC(=O)c2cccc(NC=O)c2O)C(=O)O[C@@H](C)[C@@H]1OC(=O)CC(C)C
- inhibition [1]: 3.85% (inactive)
- AC50 [24]: 1.32 µM (active)

Structure (SMILES): CC(C)(C)C(=O)C(Oc1ccc(Cl)cc1)n1cncn1 (centres undefined)
- inhibition [1]: 12.8% (inactive)
- activity remaining [2]: 127% (inactive)
- luciferase signal [5]: 44 AU (inactive)

Structure (SMILES): CNNC
- inhibition [1]: -3.38% (inactive)
- activity remaining [2]: 86.5% (inactive)
- luciferase signal [5]: 32 AU (inactive)

Structure (SMILES): CCCN(CCC)c1c([N+](=O)[O-])cc(C(F)(F)F)cc1[N+](=O)[O-]
- inhibition [1]: -18.5% (inactive)
- activity remaining [2]: 95.7% (inactive)
- luciferase signal [5]: 72 AU (inactive)

Structure (SMILES): C[N+](C)(C)CC(=O)O
- period change [30]: -0.005 h (inactive)
- inhibition [31]: -5% (inactive)
- fluorescence ratio (interference) [32]: 0.9 (inactive)
- inhibition [1]: 5.32% (inactive)
- remaining activity [33]: 106% (inactive)
- outcome [19]: inactive
- outcome [20]: inactive
- outcome [21]: inactive
- outcome [24]: inactive
- fold change ([3]; stronger effect = lower value): 1.03 (inactive)
- fold change [3, 34]: 1.89
- cell count [3, 35]: 9950
- cell count [3, 36]: 9700
- remaining NAD [9]: 10 nM (inactive)
- luciferase signal [5]: 268 AU (inactive)
- z-score [6]: 0.805 (inactive)
